Shown are actives, neighbours in structure and some others; about 2.5% of the full set was active somewhere.
ABCB6 inh MLPCN – blocks the human ABCB6 transporter. hit rate 0.19% among 360,000. K562-ABCB6 porphyrin accumulation, flow cytometry, 1 h; stronger effect = lower value. Q9NP58. fluorescence ratio to DMSO, % at 10 µM. AID 602162;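 active = fluorescence ratio to DMSO below 75%, the collection mean minus 3 SD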;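 also: signal is porphyrin accumulated inside mitochondria; lower ratio means ABCB6 inhibition with less porphyrin fluorescence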
Target sequence (Q9NP58 whole entry, looked up): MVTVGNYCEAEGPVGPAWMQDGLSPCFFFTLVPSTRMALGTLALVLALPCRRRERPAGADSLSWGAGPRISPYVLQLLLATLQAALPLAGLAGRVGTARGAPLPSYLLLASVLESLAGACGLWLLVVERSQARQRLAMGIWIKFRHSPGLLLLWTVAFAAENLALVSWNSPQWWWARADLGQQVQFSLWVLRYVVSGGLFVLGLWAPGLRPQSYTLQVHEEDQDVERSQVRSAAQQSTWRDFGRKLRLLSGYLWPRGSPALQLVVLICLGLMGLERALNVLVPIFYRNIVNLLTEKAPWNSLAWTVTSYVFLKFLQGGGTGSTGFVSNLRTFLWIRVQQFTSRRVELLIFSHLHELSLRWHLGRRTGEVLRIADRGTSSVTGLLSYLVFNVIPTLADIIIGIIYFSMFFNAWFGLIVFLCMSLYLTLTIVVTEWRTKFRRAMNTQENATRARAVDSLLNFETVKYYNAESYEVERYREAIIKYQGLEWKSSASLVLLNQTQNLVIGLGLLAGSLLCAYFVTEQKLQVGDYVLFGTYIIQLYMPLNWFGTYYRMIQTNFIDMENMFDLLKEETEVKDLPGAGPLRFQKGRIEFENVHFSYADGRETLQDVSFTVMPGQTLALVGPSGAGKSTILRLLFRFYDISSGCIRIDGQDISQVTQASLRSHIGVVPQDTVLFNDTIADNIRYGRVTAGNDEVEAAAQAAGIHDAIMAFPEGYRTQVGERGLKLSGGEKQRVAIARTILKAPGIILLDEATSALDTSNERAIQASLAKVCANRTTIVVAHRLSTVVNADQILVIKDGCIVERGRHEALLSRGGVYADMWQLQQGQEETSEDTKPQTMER
PG9 Ab binder – small molecules binding HIV-1 gp120 antibody PG9. inhibition, % at 6.7 µM. TR-FRET gp120-PG9 antibody binding. hit rate 0.43% among 360,000; in the data active = inhibition above about 8.5%
rCAG RNA binder – r(CAG) repeat RNA binding; TO-PRO-1 dye displacement fluorescence; AID 651821; inhibition, % at 3 µM; hit rate 1.3% among 370,000;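 active = inhibition above the plate cutoff, the mean of all test compounds on that plate plus 3 SD, cut at about 35% in these data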;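 also: higher means more dye released from RNA so lower well fluorescence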
Exocytosis inh – lytic granule exocytosis inhibition; inhibition, % at 10 µM; AID 651702; hit rate 0.66% among 360,000; TALL-104 LAMP-1 surface exposure, flow cytometry; cells stimulated with thapsigargin and PMA;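 active = inhibition above about 55%, limit read from the data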
Exocytosis CP01 – lytic granule exocytosis inhibition. shares compounds with Exocytosis inh. TALL-104 cells, LAMP-1 externalization, flow cytometry; stimulated with PMA plus thapsigargin. inhibition, % at 10 µM. hit rate 11% among 1,500. AID 651954; in the data active = inhibition above about 60%
Large screens that a line does not name were inactive (follow-up assays come after a bar, where shown); ! = not confirmed by another sample.

C=CCn1c2ccccc2c2nnc(SCCCn3c(=O)[nH]c4ccccc43)nc21	Exocytosis inh 67 | Exocytosis CP01 inactive
Cc1c(OC(C)C(=O)NCc2ccncc2)ccc2c3c(c(=O)oc12)CCCC3 (configuration not stated)	none
CN(Cc1cccs1)c1nc(-c2cccnc2)nc2ccccc12	Exocytosis inh 84.5 | Exocytosis CP01 inactive
COc1ccc(CNS(=O)(=O)/C=C/c2ccc(OC)cc2CNC(=O)OC(C)(C)C)cc1	none (no result: ABCB6 inh MLPCN, PG9 Ab binder, Exocytosis inh)
CCN1CCN(Cc2ccc(NC(=O)c3cc(NC(=O)C(=O)c4c[nH]c5ccccc45)cc(OC)c3)cc2C(F)(F)F)CC1	Exocytosis inh 56! | Exocytosis CP01 86
COC(=O)c1c(C)[nH]c(C)c1-c1cccc([N+](=O)[O-])c1	none
Cc1ccc(-c2cc(C(=O)Nc3cccc(S(=O)(=O)N(C)C)c3)c3ccccc3n2)o1	Exocytosis inh 66.1 | Exocytosis CP01 inactive
Cc1ccc(-n2nc3c(N4CCC(C(=O)NCc5cccc(F)c5)CC4)nnc(C)c3c2C)cc1	Exocytosis inh 59.0 (no result: PG9 Ab binder, rCAG RNA binder) | Exocytosis CP01 inactive
O=C1C=CC(=O)N1N(c1ccccc1)c1ccccc1	Exocytosis inh 78 | Exocytosis CP01 104
Cc1cc(-c2cc(NC(=O)Cc3c[nH]c4ccccc34)ccc2N(C)c2cccnc2)ccc1F	none (no result: ABCB6 inh MLPCN, Exocytosis inh)
COc1ccc2nc3ccccc3nc2c1N	Exocytosis inh 82 | Exocytosis CP01 inactive
CCCOc1ccc(Oc2nc(-c3ccncc3)nc3ccccc23)cc1	Exocytosis inh 93.7 | Exocytosis CP01 inactive
O=C(NCc1nc2ccccc2[nH]1)C1=C[C@H](c2ccccc2)C[C@H](OCc2ccc(CO)cc2)O1	none
O=C(COc1ccc(Br)cc1CNCCc1ccccc1)NCc1ccccc1	Exocytosis inh 66.9 | Exocytosis CP01 inactive
CC(C)(C)c1ccc(S(=O)(=O)NC(=O)C2(C)CCN2C(=O)C2CC2)cc1 (configuration not stated)	none
CCC1CCC(N2CCN(c3ccc([N+](=O)[O-])cc3)CC2)CC1 (configuration not stated)	Exocytosis inh 74 | Exocytosis CP01 inactive
O=C1O/C(=C/c2ccccc2)c2ccccc21	none
CSC1=NC(C)(C)C=C(/C=C/c2ccc(Cl)cc2Cl)N1	Exocytosis inh 75 | Exocytosis CP01 inactive
COc1ccc(NC(=O)c2c(C)nn(Cc3ccccc3)c2Cl)cc1S(=O)(=O)N1CCOCC1	none
O=C(c1ccc2c3c(cccc13)CC2)C1CCCN(Cc2cccnc2)C1 (configuration not stated)	none
COc1cc(/C=C/c2[nH]c(=O)[nH]c(=O)c2[N+](=O)[O-])ccc1OCCC(C)C	none
COC(C(=O)Nc1cccc([N+](=O)[O-])c1)c1ccccc1 (configuration not stated)	none
CC(C)[C@H](NC(=O)c1ccco1)C(=O)N1CCC[C@H]1C(=O)NCc1ccccc1	none (no result: ABCB6 inh MLPCN, Exocytosis inh)
COc1ccccc1CCNC(=O)Cn1ccc2cc(S(=O)(=O)N3CCC(C)CC3)ccc21	Exocytosis inh 60 | Exocytosis CP01 inactive
COc1ccc(CN(C)c2ncnc3sccc23)c(OC)c1OC	none
C=CCN(C(=O)CSc1nc2c(sc3ccccc32)c(=O)n1CCN(CC)CC)c1ccccc1	none
CS(=O)(=O)c1ncc(Cl)c(C(=O)Nc2ccc(OC(F)F)cc2)n1	none (no result: PG9 Ab binder, rCAG RNA binder)
CC(CC(=O)Nc1ncc([N+](=O)[O-])s1)c1ccccc1 (configuration not stated)	Exocytosis inh 58.6 | Exocytosis CP01 inactive
COc1ccc(N2CCOCC2)c(NC(=O)c2cc3ccccc3o2)c1	Exocytosis inh 74.9 | Exocytosis CP01 inactive
CC(C)(C)CC(C)(C)N=C1Nc2cc(Cl)c(Cl)cc2NC12C[C@H]1CCC(=O)N3CC[C@@H](C2)[C@@H]13 (some centres not stated)	Exocytosis inh 76 | Exocytosis CP01 inactive
CCC1CCCCN1CCCNC(=O)c1ccc2c(c1)N(Cc1ccc(F)cc1)C(=O)c1ccccc1S2=O (configuration not stated)	Exocytosis inh 61.1 | Exocytosis CP01 inactive
CSc1cccc(NC(=S)N(CCCN2CCCC2)Cc2cccn2Cc2ccc(Cl)cc2)c1	Exocytosis inh 93 | Exocytosis CP01 63
COc1ccc(N/C=C/C(=O)c2cc(OC)c(OC)c(OC)c2)cc1	Exocytosis inh 57.0 | Exocytosis CP01 inactive
COc1ccc(/C=C/S(=O)(=O)NCc2ccc(F)cc2)c(CNC(=O)OC(C)(C)C)c1	none (no result: ABCB6 inh MLPCN, PG9 Ab binder, Exocytosis inh)
O=C(COC(=O)/C=C/c1cccc(Br)c1)NC1CCCC1	none
CCOC1=C2[C@@H](CN(S(=O)(=O)c3ccc(C)cc3)[C@H]2c2cccc3ccccc23)[C@H]2C(=O)N(c3ccccc3)C(=O)[C@H]2C1	none
COc1ccccc1C(=O)Nc1c2c(nn1-c1cccc(C)c1C)CS(=O)(=O)C2	Exocytosis inh 70.7 | Exocytosis CP01 inactive
CC(C)NC(=O)C1(C)Cc2c(-c3ccc(N(C)C)cc3)ccnc2O1 (configuration not stated)	none
COc1ccc(/C=C2\SC(=S)N(CCC(=O)Nc3ccc(O)cc3)C2=O)cc1	none
COCc1cc(C)nc2sc(C(=O)Nc3ccc(C(=O)OC)cc3)c(N)c12	Exocytosis inh 84.8 | Exocytosis CP01 inactive
O=C(O)CC1S/C(=N/N=C/C=C/c2ccccc2[N+](=O)[O-])NC1=O (configuration not stated)	none
COc1ccccc1NC(=O)c1ccccc1NS(C)(=O)=O	none
OCCN1CCN(c2cc(-c3ccc4ccccc4c3)nc3ccnn23)CC1	Exocytosis inh 59.1 | Exocytosis CP01 inactive
COc1ccc(CN2CCCC(C(=O)c3cccc(OC(C)C)c3)C2)cc1Cn1cccn1 (configuration not stated)	none
Cc1[nH]c(=O)[nH]c(=O)c1S(=O)(=O)N1CCCC(C(=O)NCCC2=CCCCC2)C1 (configuration not stated)	none
C/C(=N\NC(=O)C(O)c1ccccc1)c1ccc(Br)s1 (configuration not stated)	none
CN(C(=O)c1cccc(NC(=O)Cc2ccc(NC(=O)C3CCN(C(=O)C4CCC4)CC3)cc2)c1)C1CCCCC1	Exocytosis inh 58.4 | Exocytosis CP01 inactive
Cc1cc(C)c2c(=O)n(CC(=O)Nc3ccc(Br)c(C)c3)sc2n1	none
COC(=O)C1CCN(c2ccc([N+](=O)[O-])cc2)CC1	none
Cc1ccc2c(c1)/C(=C/c1ccccc1F)C(=O)N2	none
CSC1=NSC2=NC(=O)/C(=C\c3coc4ccccc4c3=O)C(=N)N12	none
COc1ccc(OC)c(-c2csc(NC(=O)Cc3ccccc3OC)n2)c1	Exocytosis inh 68.0 | Exocytosis CP01 inactive
COc1ccc(-c2cnc3c(NC(C)=O)cc(-c4ccc(S(C)(=O)=O)cc4)cn23)cc1OC	none
COC(=O)c1cc2c(c3c4cc(F)ccc4n(S(=O)(=O)c4ccccc4)c13)C(=O)N(Cc1ccccc1)C2	none (no result: ABCB6 inh MLPCN, Exocytosis inh)
O=C(NCCCC1CCCC1)C1CCC(=O)N(Cc2ccc(Cl)cc2)C1 (configuration not stated)	none
COc1ccc(Cc2nnc(NC(=O)Nc3ccc(C)cc3)s2)cc1OC	Exocytosis inh 65.1 | Exocytosis CP01 inactive
O=S(=O)(Nc1nccs1)c1ccc(F)cc1	none
Cc1cc(-c2ccccc2)nc2cc(C(=O)N(Cc3ccccc3)Cc3ccccc3)nn12	Exocytosis inh 80 | Exocytosis CP01 inactive

Source: PubChem BioAssay
